# Screening results from PubChem.
# A selection: hits, their analogues and other compounds. The true share with any hit is near 1.9%.
# HTR5A ag ctr = counter-screen for OPRM1-OPRD1 agonists: human HTR5A agonism; P47898; HTR5A agonist assay, luminescence, cell-based; activation, % at 9.3 µM; 340,000 tested, 0.61% active; in the data active = activation mostly above about 9.5%, no sharp cut-off; inactive = mostly below about 7.6%
# MOR-DOR inv ag = inverse agonist of human OPRM1-OPRD1 heterodimerization; AID 504357; cell-based MOR-DOR heterodimer luminescence, inverse agonism; 340,000 tested, 0.21% active; P35372+P41143; inhibition, % at 9.3 µM; in the data active = inhibition above about 22%, passing the limit was not always enough
# Target sequence (P35372 whole entry, looked up): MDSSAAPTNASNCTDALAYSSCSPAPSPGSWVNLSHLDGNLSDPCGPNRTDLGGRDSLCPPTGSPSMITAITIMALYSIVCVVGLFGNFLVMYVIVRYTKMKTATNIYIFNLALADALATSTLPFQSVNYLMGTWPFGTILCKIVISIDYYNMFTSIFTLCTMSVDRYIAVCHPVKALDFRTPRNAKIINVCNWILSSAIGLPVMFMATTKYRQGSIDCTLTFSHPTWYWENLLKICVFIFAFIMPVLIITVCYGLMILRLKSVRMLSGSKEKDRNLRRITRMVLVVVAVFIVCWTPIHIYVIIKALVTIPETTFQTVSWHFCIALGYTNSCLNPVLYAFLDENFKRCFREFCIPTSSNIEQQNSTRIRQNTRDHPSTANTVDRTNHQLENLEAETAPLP
# Target sequence (P41143 whole entry, looked up): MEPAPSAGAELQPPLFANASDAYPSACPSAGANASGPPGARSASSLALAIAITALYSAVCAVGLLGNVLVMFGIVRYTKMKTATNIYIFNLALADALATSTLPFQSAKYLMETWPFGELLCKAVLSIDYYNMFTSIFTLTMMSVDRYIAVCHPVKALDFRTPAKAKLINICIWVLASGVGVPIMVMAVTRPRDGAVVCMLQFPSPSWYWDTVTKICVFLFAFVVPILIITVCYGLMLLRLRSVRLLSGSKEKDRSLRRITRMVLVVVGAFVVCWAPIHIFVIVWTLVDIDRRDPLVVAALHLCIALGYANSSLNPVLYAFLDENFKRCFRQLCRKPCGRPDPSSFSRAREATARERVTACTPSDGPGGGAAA
# OPRM1-OPRD1 ag = OPRM1-OPRD1 heterodimerization agonism; P35372+P41143; cells, luminescence; activation, % at 9.3 µM; 340,000 tested, 0.3% active; in the data active = activation above about 18%
# bovine MsrA act = bovine methionine sulfoxide reductase A activation; AID 602163; 360,000 tested, 0.3% active; activation, % at 10.6 µM; purified bovine MsrA, absorbance read-out; in the data active = activation above about 7.5%
# HTR5A inv ag = HTR5A inverse agonism, opioid heterodimer counter-screen; 340,000 tested, 0.083% active; AID 504634; HTR5A cell line, luminescence; inhibition, % at 9.3 µM; in the data active = inhibition mostly above about 23%, no sharp cut-off; inactive = mostly below about 18%
# MsrA inhibitor = inhibitors of bovine MsrA. AID 651718. inhibition, % at 15.5 µM. 360,000 tested, 0.75% active. purified bovine MsrA, absorbance read-out; in the data active = inhibition above about 4.5%
# A number is an active result; – = inactive; · = no result given.
SMILES,HTR5A ag ctr,MOR-DOR inv ag,OPRM1-OPRD1 ag,bovine MsrA act,HTR5A inv ag,MsrA inhibitor
CN(C)c1ccc(C(=O)/C=C/c2cccnc2)cc1,9.2,–,–,–,–,–
CC(=O)NC12CC3CC(C1)CC(C(=O)N1CCN(S(=O)(=O)c4ccc(Cl)s4)CC1)(C3)C2,11,–,–,–,–,–
CCOC(=O)c1ccc(N=c2scc(C)n2CC)cc1,13,–,–,–,–,–
Clc1ccc(N2COC3c4cccc5cccc(c45)C32)cc1 (stereo not given),–,–,–,–,–,–
CCn1c(SCC(=O)Nc2cc(C)on2)nc2sc3c(c2c1=O)CCCC3,21,–,26,–,–,–
Cn1c(=O)c2c(ncn2Cc2ccc(Cl)cc2)n(C)c1=O,8.0,–,–,–,–,–
O=C(/C=C/C(Cl)(Cl)Cl)Nc1ccc(Cl)cc1,17,–,18,–,–,–
O=C(Nc1ccc2[nH]c(=S)sc2c1)Nc1ccccc1F,–,–,–,–,–,–
NC(=O)/C=C/C(=O)Nc1ccc(Cl)cc1,–,–,–,–,–,–
O=c1[nH]c(-[n+]2ccccc2)c(/C=N/NC([S-])=Nc2ccccc2)s1,–,–,–,–,–,–
CCOc1cccc(C2C(C(=O)c3ccc(C)o3)=C(O)C(=O)N2Cc2ccccc2)c1 (stereo not given),–,–,–,–,–,–
Cc1ccccc1OCCN1C(=O)c2ccccc2C1=O,–,–,–,–,–,–
CCN=C1NC(c2cccc(F)c2)C(C(=O)OC)=C(C)N1Cc1ccccc1C(F)(F)F (stereo not given),·,·,·,·,·,–
CCOc1ccc(-c2nnc(NC(=O)CCCOc3cccc(C)c3)o2)cc1,13,–,–,–,–,–
Cc1cc(-n2c(SCC(=O)Nc3ccc(F)c(F)c3)nc3n[nH]c(C)c3c2=N)ccc1Cl,9.8,–,–,–,–,–
O=C(O)CC(Sc1ccc(Cl)cc1)C(=O)Nc1ccccc1 (stereo not given),·,·,·,·,·,–
Cc1ccccc1N1CCN(C2CCCN(C(=O)CCC3(C)CC3)C2)CC1 (stereo not given),10,–,–,–,–,–
CCc1nc(NCC2CCCO2)c(C#N)c2c1COC(C)(C)C2 (stereo not given),–,–,–,–,–,–
COCC(=O)/C=C1\Sc2ccccc2N1C,–,–,–,–,–,5.1
CN(C)CCCNc1nc(N)c([N+](=O)[O-])c(NCCO)n1,–,–,–,–,–,–
CC(C)C(=O)Nc1ccc(S(=O)(=O)Nc2nccc(/C=C/c3ccccc3)n2)cc1,–,–,–,–,–,4.6
N#CC(c1ccccc1O)N1N=C(c2ccccc2)CC1c1ccccc1 (stereo not given),–,–,–,–,–,–
Cc1ccc(NC(=O)Cn2c(O)c(N=NS(=O)(=O)c3ccc(C)cc3)c3ccccc32)cc1,–,53,–,–,–,–
Oc1ccccc1/C=N/n1c(COc2ccccc2)n[nH]c1=S,–,–,–,–,–,–
COC(=O)CCCC[C@@H]1O[C@H](CCc2ccccc2)Cc2[nH]c(=S)[nH]c(=O)c21,·,·,·,–,·,–
SMILES,HTR5A ag ctr,MOR-DOR inv ag,OPRM1-OPRD1 ag,bovine MsrA act,HTR5A inv ag,MsrA inhibitor
C[C@H]1CN([C@@H](C)CO)C(=O)CCCn2cc(nn2)CO[C@@H]1CN(C)S(=O)(=O)c1ccccc1F,·,·,·,·,·,–
CCOC(=O)c1nnn(-c2nonc2N)c1CSc1ccccn1,–,–,–,8.0,–,–
CC(=O)Nc1ccc(S(=O)(=O)C(C#N)c2nc3ccccc3nc2NCCO)cc1 (stereo not given),–,–,–,–,–,–
COC(=O)C1=C(C)N(Cc2cccc(C(F)(F)F)c2)C(=NCc2ccc(C(F)(F)F)cc2)NC1c1cccc(C(F)(F)F)c1 (stereo not given),·,·,·,·,·,–
COc1ccccc1-c1c(C)c(C)nc(N)c1C#N,–,–,–,–,–,–
Cc1cccc(CN2CCN(C3CN(Cc4cn(Cc5ccc(C(F)(F)F)cc5)nn4)S(=O)(=O)C3)CC2)c1 (stereo not given),·,·,·,·,·,–
Cc1ccc2c(c1)COc1c3ccc(C(=O)N[C@@H](C)CO)cc3nn1-2,14,–,–,–,–,–
CC(=O)Nc1nc(-c2cccs2)cs1,–,–,–,–,–,–
Cc1ncc(CO)c2c1Oc1nc(-c3ccccc3)nc(SCC(=O)N(C)c3ccccc3)c1C2,·,·,·,·,·,–
COCc1ccc(CN2CCCC(C(=O)Nc3ccc(-c4cccc(OC)c4)cc3)C2)o1 (stereo not given),12,–,–,–,–,–
COc1cccc(/C=N/NC(=O)c2[nH]c(C)c(C(=O)N/N=C/c3cccc(OC)c3O)c2C)c1O,–,–,–,–,–,5.0
COc1ccc(/C=C2\C(=O)NC(=O)c3ccccc32)cc1OC,–,–,–,–,–,–
O=C(CCl)NCCNC(=O)c1cc(OCC(F)(F)F)ccc1OCC(F)(F)F,·,·,·,–,·,–
Cc1nn(-c2ccccc2)c(Cl)c1C(=O)NCC(C)C,–,–,–,–,–,–
CCn1c(O)c(/C=N/N=C/c2ccccc2)c2ccc(C3=NNC(=O)CC3)cc21,13,–,–,–,–,–
O=C(COC(=O)c1c2c(nc3ccccc13)/C(=C\c1cccs1)CCC2)Nc1ccccc1,–,–,–,–,–,–
O=C(CCl)N1N=C(c2ccco2)CC1c1cccs1 (stereo not given),–,–,–,–,–,·
Cc1ccc(S(=O)(=O)NCc2ccccc2Br)cc1,·,·,·,·,·,–
COc1ccc(C2CC(=O)C(c3ccc(C#N)cc3)=CN2Cc2ccccc2)cc1 (stereo not given),·,·,·,·,·,–
Cc1cc(NC(=S)N(Cc2ccc(Br)cc2)Cc2ccc(C(=O)O)cc2)ccc1Cl,12,–,–,–,–,–
Cc1ccc(S(=O)(=O)c2c(C)nn(C(C)(C)C)c2OC(=O)c2ccc(Br)o2)cc1,–,–,–,–,–,–
NNc1nc(-c2ccccc2)cc(-c2ccccc2)n1,–,52,–,–,43,–
COC(=O)c1ccc2c(c1O)C(=O)c1ccccc1C2=O,–,–,–,9.3,–,–
O=C(O)CC1(CC(=O)Nc2ccc(C(F)(F)F)cc2)CCCC1,9.5,–,–,–,–,–
COC(=O)c1cc(S(=O)(=O)N2CCOCC2)c(Cl)cc1N1CCOCC1,–,–,–,–,–,–
CC(=O)C[C@@H]1SC[C@H](c2ccccc2)N1S(=O)(=O)c1ccc(C)cc1,·,·,·,·,·,–
O=S1(=O)c2cc(Cl)ccc2N2CCC[C@@H]2CN1Cc1ccc(Cl)c(Cl)c1,·,·,·,·,·,–
O=C(O)C(=Cc1ccc([N+](=O)[O-])cc1)c1ccccc1,·,·,·,·,·,–
CC(C)c1ccc(/C=C2\SC(N3CCCC3)=NC2=O)cc1,–,–,–,–,–,–
